Results published in PubChem BioAssay AID1445 (SRMLSC, 2008).
Among all 220,000 compounds or so, about 910 (0.41%) were called active.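 Rule for the calls: active = primary inhibition above the hit cutoff, then over 50% inhibition at one or more dose response concentrations (cut at about 23% in these data, passing the limit was not always enough); inconclusive = conflicting primary data, or primary hits not chosen for dose response; inactive = low primary inhibition, or under 50% at every dose.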 Only a selection was taken, and actives are over-represented in it overall. Measured potencies and affinities stand elsewhere.

What follows are compounds tested against Aminopeptidase N (Plasmodium falciparum (isolate 3D7)) (UniProt O96935) (assay: P. falciparum M1AAP inhibitors, biochemical, fluorogenic H-Leu-NHMec substrate, 1536-well (AID 1445;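 note: plate controls were DMSO full reaction for no effect and no enzyme background for full effect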)). Conditions: recombinant M1AAP, H-Leu-NHMec fluorogenic kinetic assay; at 30 µM, hits give high values unless noted.
Aminopeptidase N (Plasmodium falciparum (isolate 3D7)), sequence (O96935 whole entry, looked up): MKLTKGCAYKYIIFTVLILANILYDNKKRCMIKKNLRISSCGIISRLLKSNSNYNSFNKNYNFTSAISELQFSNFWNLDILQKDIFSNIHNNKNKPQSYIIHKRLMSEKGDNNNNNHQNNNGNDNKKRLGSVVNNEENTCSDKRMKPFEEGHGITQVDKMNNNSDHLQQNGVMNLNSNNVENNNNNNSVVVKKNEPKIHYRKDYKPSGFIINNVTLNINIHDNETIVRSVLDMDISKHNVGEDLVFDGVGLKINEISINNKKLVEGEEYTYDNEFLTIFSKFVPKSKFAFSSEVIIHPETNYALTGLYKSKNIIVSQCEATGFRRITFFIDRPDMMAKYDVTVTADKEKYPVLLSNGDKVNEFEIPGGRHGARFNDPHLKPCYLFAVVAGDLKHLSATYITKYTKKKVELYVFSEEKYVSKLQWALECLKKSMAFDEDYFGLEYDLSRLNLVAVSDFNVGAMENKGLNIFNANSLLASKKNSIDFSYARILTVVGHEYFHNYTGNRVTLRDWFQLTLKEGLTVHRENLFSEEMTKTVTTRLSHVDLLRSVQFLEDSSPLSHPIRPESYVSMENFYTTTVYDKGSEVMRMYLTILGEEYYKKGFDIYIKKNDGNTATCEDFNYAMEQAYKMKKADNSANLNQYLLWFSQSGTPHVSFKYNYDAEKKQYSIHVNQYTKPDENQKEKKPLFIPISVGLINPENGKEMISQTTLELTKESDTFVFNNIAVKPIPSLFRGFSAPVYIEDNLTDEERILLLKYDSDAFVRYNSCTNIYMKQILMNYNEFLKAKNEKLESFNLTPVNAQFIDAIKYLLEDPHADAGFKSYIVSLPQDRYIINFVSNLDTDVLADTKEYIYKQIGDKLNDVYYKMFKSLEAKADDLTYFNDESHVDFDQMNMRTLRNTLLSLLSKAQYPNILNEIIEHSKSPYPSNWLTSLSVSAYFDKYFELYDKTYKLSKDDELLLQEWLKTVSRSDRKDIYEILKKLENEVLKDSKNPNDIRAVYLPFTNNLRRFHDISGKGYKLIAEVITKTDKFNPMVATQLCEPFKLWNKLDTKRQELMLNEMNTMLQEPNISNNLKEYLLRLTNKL

inhibition, inactive:
O=C(NNC(=O)c1ccccc1Cl)c1ccccc1Cl -3.69%
Cc1ccc(/C=N/NC(=O)c2cccs2)cc1[N+](=O)[O-] 5.44%
Cc1cccc(NC(=O)N2CCC(c3nc4ccccc4o3)CC2)c1 10%
CC(C)C[C@H](NC(=O)c1nc[nH]c1C(=O)N1CCN(C(=O)OC(C)(C)C)CC1)C(=O)OC(C)(C)C 14.4%
C=CCNC(=S)/N=c1/scc(C)n1C 6.8%
CC(=O)c1sc(NC(=O)CCCOc2ccc(Cl)cc2)nc1C -3.27%
OCCNc1nc(OCC(F)(F)F)nc(N2CCN(C34CC5CC(CC(C5)C3)C4)CC2)n1 9.11%
CCCCCCCc1ccc(C2NC(=S)NC3=C2C(=O)c2ccccc23)cc1 (stereo not given) 3.12%
Cc1ccccc1Cn1nnc2c1C(=O)c1ccccc1C2=O -4.07%
Cc1ccccc1NS(=O)(=O)c1cc(C(=O)N2CCCC2)ccc1C 4.97%
CCCOc1nc2c(c(=O)n(C)c(=O)n2C)n1C 2.15%
Cc1ccc(OCC(=O)Nc2ccc(N3CCN(C(=O)c4ccc(C)cc4)CC3)cc2)cc1 -2.61%
COc1ccc(-c2nn(-c3ccccc3)cc2/C=C/C(=O)N2CCN(c3ccccn3)CC2)cc1 1.49%
COc1ccc(NC(=S)NCc2ccccn2)cc1OC 10.7%
COc1ccc(-c2nnn(CC(=O)N(CC(=O)NCCC(C)C)Cc3cccs3)n2)cc1OC 13.8%
O=C(CN1c2ccccc2Sc2ccccc21)NNC(=O)Nc1ccc(Cl)c(Cl)c1 0.08%
Cc1ccc(C(=O)Oc2cc(N)n(S(=O)(=O)c3ccc(C)cc3)n2)cc1 -3.58%
O=C(O)CCCC(=O)Nc1cc([N+](=O)[O-])ccc1O 7.33%
Cc1csc(NC(=O)CSc2nc(C(C)C)nc3c2c(=O)n(C)c(=O)n3C)n1 -1.73%
O=C(NN1C(=O)/C(=C\c2ccc(O)c([N+](=O)[O-])c2)SC1=S)c1ccccc1Cl 19.8%
COc1ccc(S(=O)(=O)Nc2cc([N+](=O)[O-])ccc2OC)cc1 14.5%
COc1ccc(CNC(=O)C2CCN(S(=O)(=O)c3cccc4cccnc34)CC2)cc1 11.4%
CCCOC(=O)CSc1nc(N)c(C#N)c(-c2ccco2)c1C#N 8.7%
Cc1ccc(S(=O)(=O)N(C)Cc2ccc(C(=O)N/N=C/c3ccc(OC(F)F)cc3)cc2)cc1 -2.98%
C=C(C)C(=O)Nc1cccc(C2=NOC3(C2)C[C@@H](C(N)=O)N(C(=O)c2ccc(Cl)cc2)C3)c1 (stereo not given in full) 4.17%
CCOCCn1cnc2sc(C(=O)NCC(=O)OCC)c(C)c2c1=O 1.07%
COc1ccc(-n2c(=O)c3c4c(sc3n(CC(N)=O)c2=O)CCCCC4)cc1 4.45%
COC(=O)c1ccccc1NC(=O)Cn1cnc2ccc(S(=O)(=O)N3CCC(C)CC3)cc2c1=O 20.3%
COc1cccc(NS(=O)(=O)c2ccc(OC)c(OC)c2)c1 8.68%
O=S(=O)(c1ccccc1)c1nc(NCc2ccccc2)sc1Cl 3.65%
